# In the library only some 3.3% were active in any assay of this set; here they are far more common.
# AmpC inh detg: blocks E. coli AmpC beta-lactamase in detergent assay | P00811 | AmpC hydrolysis of nitrocefin, absorbance 480 nm, 0.01% Triton | Potency, µM (series often up to 114 µM), for the others: at the top dose activity change, negative = inhibition, hits mostly inhibitors | 0.041% of 370,000 active;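 also: 0% = no-compound wells and -100% = no-enzyme wells; nearly all actives have a fitted effect of over 25% in size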
# Target sequence (P00811 whole entry, looked up): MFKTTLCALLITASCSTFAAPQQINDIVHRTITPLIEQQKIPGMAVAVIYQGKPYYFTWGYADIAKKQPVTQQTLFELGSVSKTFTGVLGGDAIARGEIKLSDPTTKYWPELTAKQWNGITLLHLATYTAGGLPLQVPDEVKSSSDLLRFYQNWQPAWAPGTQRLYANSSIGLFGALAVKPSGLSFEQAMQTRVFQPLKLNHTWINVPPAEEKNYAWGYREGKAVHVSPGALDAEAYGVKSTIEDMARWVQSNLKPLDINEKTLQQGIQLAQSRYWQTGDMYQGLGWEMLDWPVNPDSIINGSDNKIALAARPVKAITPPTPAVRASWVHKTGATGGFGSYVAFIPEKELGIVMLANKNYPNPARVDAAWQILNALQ
#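 20 mM phosphate pH 7.0 + 0.01% (detergent screen) or 0.0001% Triton X-100; 5.3 nM AmpC reagent; cpd preinc 15 min RT; nitrocefin (800 uM stock) to start; A480 q20 s × 4 min; Activity was normalised to no-enzyme and no-compound control wells.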
# Sm TGR inh: S. mansoni TGR enzyme inhibition | purified TGR, DTNB reduction, TNB absorbance 405 nm | Potency, µM (highest dose often 114 µM), for inactives: top-dose activity change, negative = inhibition, actives largely listed as inhibitors | 3% of 360,000 active; also: % is scaled to controls: 0 for no effect and ±100 for the full control effect; nearly all actives have a fitted effect of over 60% in size
#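 TGR 20 nM + NADPH 100 uM (dispensed conc.), cpd preinc 15 min RT; start with NADPH (500 uM addition) then DTNB (15 mM addition). Kinetic TNB absorbance, 405 nm filter. Four-parameter Hill fit across titration.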
# AmpC no deterg: AmpC beta-lactamase inhibition without detergent; P00811; AmpC nitrocefin hydrolysis, absorbance 480 nm, 0.0001% Triton; Potency, µM (series often up to 57.1 µM), for inactives: at the top dose activity change, negative = inhibition, usual class: inhibitors; 0.52% of 330,000 active;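 also: plate controls were no compound for no effect and no enzyme for full effect; nearly all actives have a fitted effect of over 20% in size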
#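 20 mM phosphate pH 7.0 + 0.01% (detergent screen) or 0.0001% Triton X-100; 5.3 nM AmpC reagent; cpd preinc 15 min RT; nitrocefin (800 uM stock) to start; A480 q20 s × 4 min; Activity was normalised to no-enzyme and no-compound control wells.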
# Tb PYK inh: T. brucei pyruvate kinase inhibition. Q57TT1. TbPYK enzyme, Kinase-Glo Plus ATP luminescence, 45 min. Potency, µM (titrated, usually from 76.8 µM), for inactives: top-dose activity, negative = inhibition, actives largely listed as inhibitors. 0.12% of 410,000 active. AID 624173; also: % is scaled to controls: 0 for no effect and ±100 for the full control effect; nearly all actives have a fitted effect of over 50% in size
#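 TbPYK + substrate in 50 mM TEA pH 7.2, 100 mM KCl, 10 mM MgCl2, 0.05% BSA, 0.01% Tween-20; cpd pinned; ADP 130 uM final; 45 min RT; Kinase-Glo Plus 10 min; luminescence endpoint.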
# RE007 growth inh: less growth of the S. pombe RE007 Vpr strain; S. pombe RE007 Vpr strain, BacTiter-Glo ATP luminescence, 24 h; Potency, µM (titrated, usually from 92.2 µM), inactives show at the top dose activity change, negative = less growth, actives largely listed as inhibitors; 0.21% of 360,000 active; active = well fitted falling curve with a large enough effect; inconclusive = small, poorly fitted or top-dose-only effect; inactive = no such curve, though single readings can be large or run the other way; also: % is scaled to controls: 0 for no effect and ±100 for the full control effect; nearly all actives have a fitted effect of over 50% in size
#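 Fission yeast strain RE007, carrying one chromosomally integrated HIV-1 vpr copy, was seeded at OD 0.01 in PMG+AL medium with 23 nL pinned compound. After 24 h at 30 °C and 99% humidity, viability was read by BacTiter-Glo luminescence.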
# SARS PLP yeast: SARS-CoV PLP inhibition in yeast; 0.19% of 330,000 active; Potency, µM (highest dose often 32.9 µM), inactives show at the top dose activity, positive = growth rescue, usual class: activators; S. cerevisiae expressing SARS-CoV PLpro, growth rescue; AID 485353; calls by dose curve; also: 0% is about no effect; nearly all actives have a fitted effect of over 55% in size
# * hit, by the source's call; ? = inconclusive; . = no result given; [ ] = dose if it differs, or a comment. Unless noted, calls follow the shape of the dose curve; as a rule, active = well fitted curve in the direction sought with a large enough effect; inconclusive = small, poorly fitted or top-dose-only effect, or another doubt; inactive = no such curve, though single readings can be large; an effect the other way counts as inactive or inconclusive. Potency is read from the fitted curve at half-maximal effect.
SMILES,AmpC inh detg,Sm TGR inh,AmpC no deterg,Tb PYK inh,RE007 growth inh,SARS PLP yeast
CCOc1ccccc1C(=O)NC1(C(F)(F)F)C(=O)Nc2c1c(=O)[nH]c(=O)n2-c1ccccc1 (stereo not given),-4%,8%,.,-4%,.,.
CCC(=O)Nc1cccc(-c2nc3ncccc3o2)c1C,1%,?,-12%,0%,5%,-2%
COc1cc(/C=C(\NC(C)=O)C(=O)Nc2cccc(O)c2)ccc1OC(C)=O,-11%,50µM*,-11%,-4%,1%,4%
Cc1c(C(=O)N2CCN(S(=O)(=O)c3cccs3)CC2)oc2ccc(F)cc12,.,.,-14%,-2%,-9%,-2%
O=C(/C=C/c1cccc([N+](=O)[O-])c1)NC(=S)Nc1ccccc1C(=O)O,2%,18µM*,-33%,.,.,1%
S=C(NCc1ccccc1)Nc1nccs1,?,3.2µM*,-33%,-16%,-8%,2%
Cc1cc(C)cc(Oc2nc3c(c(=O)n(C)c(=O)n3C)n2Cc2ccc(F)cc2)c1,3%,-7%,.,1%,.,.
COc1ccccc1C(=O)NC1(C(F)(F)F)C(=O)Nc2c1c(=O)[nH]c(=O)n2-c1ccccc1 (stereo not given),24%,10%,.,3%,.,.
O=C(NCc1ccccc1F)C(=O)NCC1CCCN1S(=O)(=O)c1ccccc1 (stereo not given),?,3%,35µM*,?,-2%,2%
CCOC(=O)c1c(C)oc2c1cc(NS(=O)(=O)c1ccc(C)cc1)c1ccccc12,7%,-1%,.,0%,.,.
CCc1ccccc1S(=O)(=O)Cc1ccc(C(=O)NCC2CCCO2)o1 (stereo not given),4%,40µM*,3%,-15%,34%,7%
COc1ccc2c(CNCc3ccco3)c(C(=O)O)n(Cc3ccc(F)cc3Cl)c2c1,18%,6%,.,-2%,.,.
CCC(C)(C)c1ccc(OCCCC[n+]2cccc(C)c2C)c(C(C)(C)CC)c1,-3%,17%,129%,5%,28µM*,-6%
O=C(Nc1ccc2nc(-c3ccccc3)[nH]c2c1)c1ccco1,3%,28µM*,-24%,-3%,-1%,0%
CCCCn1c(N)nc2ccccc21,-8%,-6%,-28%,1%,-2%,7%[6.58 µM]
CC(CCc1ccc2c(c1)OCO2)NN (stereo not given),.,.,.,3%,.,.
CCSc1nc(N)c(C#N)c(-c2ccco2)c1C#N,-3%,-14%,-37%,7%,12%,-38%
CCn1cc(C(=O)NCCc2ccccc2)c(=O)c2cc(S(=O)(=O)N(C)C3CCCCC3)ccc21,0%,0%,.,-7%,.,.
CCC1CCCCN1C(=O)Cn1c(=O)cc(C(F)(F)F)c2c(C)nn(C)c21 (stereo not given),1%,-7%,.,1%,.,.
COc1cc(OC)cc(C(=O)NC(=S)NCCc2ccccc2)c1,5%,10µM*,-4%,2%,-15%,?
COC(=O)c1ccccc1NC(=S)NC(=O)c1ccccc1,?,11µM*,-35%,-8%,-3%,-35%
Cc1ccc(C(=O)N2CC=C(c3ccccc3)CC2)o1,-9%,28µM*,-2%,-3%,-19%,-10%
CC(C)c1onc(C(=O)NCCc2ccccc2)c1[N+](=O)[O-],1%,45µM*,-22%,-3%,-15%,-1%
O=S(=O)(c1ccccc1)c1nc(-c2ccc(F)cc2)oc1NCc1ccccc1,26%,9%,.,1%,.,.
CCOC(=O)c1cc(-c2ccc(C)cc2)n(CCC(=O)Nc2cc(Cl)ccc2C)c1C,-10%,0%,.,4%,.,.
SMILES,AmpC inh detg,Sm TGR inh,AmpC no deterg,Tb PYK inh,RE007 growth inh,SARS PLP yeast
O=C(O)/C=C/C(=O)N(Cc1ccc2c(c1)OCO2)C1CC(=O)N(CCc2ccccc2)C1=O (stereo not given),-17%,-17%,-14%,-1%,4%,0%
COc1ccc(/C=N/n2c(-c3n[nH]c4c3CCC4)n[nH]c2=S)c(OC)c1OC,-1%,10%,-28%,-38%,43%,1%
Cc1ccc(C)c(N2CCN(C(=O)c3ccc4c(Cl)c5c(nc4c3)CCCC5)CC2)c1,1%,0%,.,-10%,.,.
Cc1cc2c(cc3c(SCc4cccc(F)c4)nnc(C)n32)o1,11%,26%,.,1%,.,.
Cc1ccnc(NC(c2ccsc2)c2ccc3ccc(C)nc3c2O)c1 (stereo not given),-5%,.,-51%,1%,-12%,-4%
CCn1c(SCC(=O)N2c3ccccc3Sc3ccccc32)nnc1-c1ccco1,?,14µM*,54%,-14%,1%,-20%
CCN(CC)CCn1c2c(c(SCC(=O)Nc3cccc(C(C)=O)c3)nc1=O)CCCC2,1%,45µM*,54%,-3%,-13%,3%
O=C(Nc1nnc(S(=O)(=O)N2CCc3ccccc32)s1)c1cccc(Cl)c1,-6%,-9%,.,-10%,.,.
Cc1ccc(Cl)cc1N1CCN(C(=O)c2ccc(CS(=O)Cc3ccc(Cl)cc3)o2)CC1 (stereo not given),-1%,45µM*,160%,-5%,6%,-6%
COc1ccc(C2=CC(c3ccc(OC)c(OC)c3)n3nnnc3N2)c(OC)c1 (stereo not given),?,40µM*,48%,-2%,-12%,2%
Cc1ccccc1-c1n[nH]c(=S)n1/N=C/C=C/c1ccco1,3%,14µM*,10µM*,-24%,4%,1%
N=C1SC(c2ccccc2)C(=O)N1c1ncc(Cc2ccccc2)s1 (stereo not given),8%,1%,32µM*,-2%,-3%,-5%
Cc1cc(Br)c(NC(=O)CCl)c(Br)c1,-3%,32µM*,-4%,-4%,18%,3%
O=C(NC(=S)NCCC1=CCCCC1)c1ccco1,5%,-23%,-29%,1%,-7%,3%
O=C(CSc1nc2ccc(Cl)cc2[nH]1)N1CCN(C(=O)c2ccco2)CC1,-3%,50µM*,-6%,?,.,12%
CCc1nnc(NS(=O)(=O)c2ccc(NS(=O)(=O)c3ccc(NC(C)=O)cc3)cc2)s1,-2%,-6%,-13%,.,.,13%
O=C(O)/C=C/C(=O)c1ccc(O)cc1,2%,3.2µM*,-1%,-27%,10%,1%
CCOC(=O)c1ccc(NC(=O)c2ccccc2)cc1,?,9%,10µM*,12%,7%,-7%
Cc1ccc(C(=O)C2=C(O)C(=O)N(CCN3CCOCC3)C2c2ccccn2)o1 (stereo not given),-9%,45µM*,-19%,.,.,0%
CCOC(=O)c1cc(-c2ccc(/C=C3/C(=O)NC(=O)C(C#N)=C3C)o2)ccc1Cl,-5%,7.9µM*,-51%,?,?,?

# Screening results (PubChem BioAssay)
